Experimental findings from PubChem BioAssay (Tox21) are described below.

A short description of assay [1]: qHTS assay to identify small molecule antagonists of the androgen receptor (AR) signaling pathway using the MDA cell line in the presence of 0.5 nM R1881 - cell viability counter screen (AID 1259242). Also: nearly all actives have a fitted effect of over 45% in size. The gist of the method:
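Cytotoxicity toward MDA-kb2 cells is measured by CellTiter-Fluor live-cell protease fluorescence after 16 hr compound exposure at 37C in the presence of 0.5 nM R1881 stimulator.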
In general terms: In qHTS, concentration-response curves come from the screen itself.

Assay [2] deals with Estrogen receptor (Homo sapiens) (UniProt P03372). Put plainly: qHTS assay to identify small molecule antagonists of the estrogen receptor alpha (ER-alpha) signaling pathway using the BG1 cell line in the presence of 0.1 nM 17-beta-estradiol (AID 1259244). Also: nearly all actives have a fitted effect of over 50% in size. The gist of the method:
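After 5 days in hormone-depleted medium (charcoal-stripped serum, no phenol red), VM7Luc4E2 cells were seeded, incubated 24 h, then co-treated with compound and 0.1 nM (final) estradiol for 22 h before luminescence detection.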

Assay [3] can be described thus: qHTS assay to identify small molecule phospholipidosis (PLD) inducers (AID 1259344; active = well fitted curve in the direction sought with a large enough effect; an effect the other way counts as inactive or inconclusive). The gist of the method: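 Fluorescent phospholipid staining (LipidTOX Red) measured by automated microscopy in fixed HepG2 cells after 24 h treatment; nuclei counterstained with Hoechst 33342; amiodarone as reference inducer.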
Assay [4] can be described thus: qHTS assay to identify small molecule HDAC inhibitors (AID 1259364). Also: top concentration of the series differs between compounds; nearly all actives have a fitted effect of over 45% in size. The gist of the method:
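Homogeneous cell-based luminescent assay of endogenous class I/II HDAC activity; HCT-116 cells, 2 h compound exposure, 30 min HDAC-Glo development at RT.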

A short description of assay [5]: qHTS assay to identify small molecule HDAC inhibitors - cell viability counter screen (AID 1259365). Also: series mostly up to about 92 µM; nearly all actives have a fitted effect of over 50% in size. The gist of the method:
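Counter screen in wild-type HCT-116 cells: compounds dissolved in DMSO are pin-transferred onto overnight-plated cells and left 2hr at 37C. ATP-based CellTiter-Glo luminescence then measures viable cells.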

Assay [6] in a line: qHTS assay to identify small molecule agonists of the sonic hedgehog signaling (Shh) pathway - cell viability counter screen (AID 1259366). Also: nearly all actives have a fitted effect of over 50% in size. The gist of the method: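 Cells are plated at 2,000 per well and left 4hr at 37C, 5% CO2 before compound addition. After 23hr of treatment, CellTiter-Fluor reagent is added for 1hr at 37C and fluorescence is measured.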
A short description of assay [7]: qHTS assay to identify small molecule antagonists of the sonic hedgehog signaling (Shh) pathway - cell viability counter screen (AID 1259367). Also: nearly all actives have a fitted effect of over 55% in size. Put shortly:
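Using CellTiter-Fluor, viability of Gli1-Luc reporter 3T3 cells is read by fluorescence in the wells used for the Shh luciferase assay. Treatment lasts 23 hr with conditioned medium, then reagent 1 hr at 37C.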

Assay [8] can be described thus: qHTS assay to identify small molecule agonists of the sonic hedgehog signaling (Shh) pathway (AID 1259368; calls by dose curve;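 also: NIH/3T3-derived 3T3Gli1-Luc cells carrying a stable Gli1-driven firefly luciferase reporter; series mostly up to about 92 µM; nearly all actives have a fitted effect of over 15% in size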). Put shortly:
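Steps: seed 3T3 Gli1-Luc cells, incubate 4 hr at 37 C, pin-transfer compounds in DMSO alongside a positive control, incubate 24 hr, add luciferase detection reagent, wait 30 min at room temperature, read luminescence.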

A short description of assay [9]: qHTS assay to identify small molecule antagonists of the sonic hedgehog signaling (Shh) pathway (AID 1259369; calls by dose curve; also: nearly all actives have a fitted effect of over 45% in size; also: potency is read from the fitted curve at half-maximal effect). The gist of the method: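 Inhibition of Shh signalling is measured as reduced Gli1-response-element firefly luciferase output in an NIH/3T3-derived stable reporter clone stimulated with conditioned medium for 24hr.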

Molecules are shown by their SMILES. Values without a mark were called inactive. Inconclusive results are not listed. Activity calls are given as the source filed them. Unless noted, calls follow the shape of the dose curve; as a rule, active = well fitted curve in the direction sought with a large enough effect in the repeat runs; inconclusive = weak or mixed curves; inactive = no such curve, though single readings can be large; an effect the other way counts as inactive or inconclusive. Where a SMILES comes first, the peptide text is derived from it. [ ]: non-standard residue; d: D form. pGlu = O=C1CC[C@@H](C(=O)O)N1
% is scaled to controls: 0 for no effect and ±100 for the full control effect.

Estrogen receptor (Homo sapiens), sequence (P03372 whole entry, looked up): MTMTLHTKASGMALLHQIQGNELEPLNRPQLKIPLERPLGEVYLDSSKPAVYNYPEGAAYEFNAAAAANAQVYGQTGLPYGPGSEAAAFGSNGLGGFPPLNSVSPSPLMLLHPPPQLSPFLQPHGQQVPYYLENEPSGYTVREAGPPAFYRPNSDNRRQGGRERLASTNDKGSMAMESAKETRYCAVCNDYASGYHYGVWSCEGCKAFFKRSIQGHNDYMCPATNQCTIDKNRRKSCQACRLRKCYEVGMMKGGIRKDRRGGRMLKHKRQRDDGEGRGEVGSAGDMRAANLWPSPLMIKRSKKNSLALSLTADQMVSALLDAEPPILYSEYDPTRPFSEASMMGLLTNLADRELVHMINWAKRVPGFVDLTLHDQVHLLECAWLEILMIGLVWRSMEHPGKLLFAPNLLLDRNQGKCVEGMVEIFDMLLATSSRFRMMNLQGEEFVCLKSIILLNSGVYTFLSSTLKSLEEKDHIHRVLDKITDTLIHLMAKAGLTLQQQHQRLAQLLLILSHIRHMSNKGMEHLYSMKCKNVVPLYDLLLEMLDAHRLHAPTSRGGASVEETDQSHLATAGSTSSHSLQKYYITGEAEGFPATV

In the case of `COc1cc(C(=O)OC(COCCC(C)C)CN2CCOCC2)cc(OC)c1OC` (stereo not drawn), the outcome in assay [1], in [2], in assay [3], in assay [5] and in [8] was inactive. Further, the Potency entry in assay [4], in [6], in assay [7] and in assay [9] was “inactive” throughout.
On to `CCCCCCCCCCOc1cc2c(=O)c(C(=O)OCC)c[nH]c2cc1OCC`, for which the viability change, negative = cytotoxic in [1] is 2.82% [at 8.39 µM]; in assay [6] it was 2.95% [at 8.39 µM]. The figures for the activity change, negative = inhibition in [2], in assay [4] and in [9] were -1.66% [at 8.39 µM], 0.14% [at 8.39 µM] and 27.8% [at 8.39 µM], respectively. Besides, the molecule was called inactive in assay [3]. For the same molecule, the activity change in assay [8] is -0.042% [at 8.39 µM].
Regarding `CC(C)(C)C(=O)Oc1ccc(S(=O)(=O)Nc2ccccc2C(=O)NCC(=O)O)cc1`, the outcome in [1], in assay [2], in assay [3], in assay [5] and in [8] was inactive. Moreover, the Potency entry in assay [4], in [6], in [7] and in assay [9] was “inactive” each time.
On to `Cc1cccc(C)c1NC(=O)CC12CCCN1CCC2`, for which the outcome in assay [1], in [2], in [3] and in assay [8] was inactive. The Potency result in [4], in assay [6] and in assay [9] was “inactive” each time.
With `CN(C)C(=O)Oc1ccc[n+](C)c1`, the result in assay [1], in [2], in assay [3], in assay [5] and in [8] was inactive. The Potency result in [4], in assay [6], in assay [7] and in assay [9] was “inactive” in each case.
In the case of `C[N+]1(C)[C@@H]2CC(OC(=O)[C@H](CO)c3ccccc3)C[C@H]1[C@@H]1O[C@@H]12` (stereo partly drawn), the result in [1], in assay [2], in assay [3], in assay [5] and in [8] was inactive. Further, the Potency result in assay [4], in assay [6], in [7] and in assay [9] was “inactive” throughout.
On to `O=C(CO)[C@@H](O)[C@H](O)[C@@H](O)CO`, for which the result in assay [1], in [2], in [3], in assay [5] and in assay [8] was inactive. The Potency entry in assay [4], in [6], in [7] and in assay [9] was “inactive” each time.
On to `C[C@H]1C[C@H]2[C@@H]3CCC4=CC(=O)C=C[C@]4(C)[C@H]3C(=O)C[C@]2(C)[C@@]1(O)C(=O)CO`, for which the result in assay [1], in [2], in assay [5] and in assay [8] was inactive. Besides, in assay [3], the PLD induction was 2.13% [at 7.66 µM]. In addition, the Potency result in [6], in assay [7] and in [9] was “inactive” throughout.
`CCC(C(=O)NC(=O)NC(C)=O)c1ccccc1` (stereo not drawn): the outcome in [1], in assay [2], in [5] and in assay [8] was inactive. The PLD induction in assay [3] was -2.71% [at 7.66 µM]. For the same molecule, the Potency result in assay [4], in [6], in assay [7] and in assay [9] was “inactive” in each case.
As for `Cc1ccnc(NS(=O)(=O)c2ccc(N)cc2)n1`, the result in [1], in [2], in [3], in assay [5] and in assay [8] was inactive. The Potency entry in assay [4], in assay [6] and in assay [9] was “inactive” each time.
Regarding `Nc1ccn([C@@H]2O[C@H](CO)[C@@H](O)C2(F)F)c(=O)n1`, the result in [1], in assay [2], in assay [3], in assay [5] and in assay [8] was inactive. Also, the Potency entry in assay [6], in [7] and in [9] was “inactive” throughout.
On to `CCOC(=O)c1cnc2c(cnn2CC)c1NN=C(C)C`, for which the result in assay [1], in assay [2], in assay [3], in assay [5] and in [8] was inactive. The Potency entry in assay [4] and in assay [6] was “inactive” throughout.
Consider `CO[C@@]1(NC(=O)C(C(=O)O)c2ccc(O)cc2)C(=O)N2C(C(=O)O)=C(CSc3nnnn3C)CO[C@@H]21` (stereo partly drawn), for which the outcome in assay [1], in assay [2], in assay [3], in assay [5] and in [8] was inactive. The Potency entry in assay [6], in assay [7] and in assay [9] was “inactive” in each case.
For `CCOCC(C)O` (stereo not drawn), the result in [1], in assay [2], in [5] and in assay [8] was inactive. In addition, the Potency entry in assay [4], in [6], in assay [7] and in assay [9] was “inactive” throughout.
In the case of `C[C@@H]1C[C@H]2[C@@H]3C[C@H](F)C4=CC(=O)C(Cl)=C[C@]4(C)[C@@]3(F)[C@@H](O)C[C@]2(C)[C@@]1(O)C(=O)CO`, the result in assay [1], in assay [2], in assay [3] and in assay [8] was inactive. The Potency result in assay [6] was “inactive”. Further, in [9], the Potency was 18.8 µM (active).
Take `CCC(C)(CCCC(C)C)OC(C)=O` (stereo not drawn): the result in assay [1], in assay [2], in assay [5] and in assay [8] was inactive. In addition, the Potency result in assay [4], in [6], in [7] and in [9] was “inactive” throughout.
For the molecule `CCNC(=O)[C@@H]1CCCN1C(=O)[C@H](CCCN=C(N)N)NC(=O)[C@H](CC(C)C)NC(=O)CNC(=O)[C@H](Cc1ccc(O)cc1)NC(=O)[C@H](CO)NC(=O)[C@H](Cc1c[nH]c2ccccc12)NC(=O)[C@H](Cc1cnc[nH]1)NC(=O)[C@@H]1CCC(=O)N1` ([pGlu]HWSYGLRP-NHEt), the outcome in assay [1], in [2], in assay [5] and in assay [8] was inactive. The Potency result in assay [4], in [6], in assay [7] and in assay [9] was “inactive” throughout.
In the case of `CCCO[Si](OCCC)(OCCC)OCCC`, the outcome in assay [1], in assay [2], in assay [5] and in assay [8] was inactive. For the same molecule, the Potency entry in assay [4], in assay [6], in assay [7] and in [9] was “inactive” each time.
In the case of `NC(CCC(=O)O)C(=O)O` (stereo not drawn), the result in [1], in assay [2], in assay [5] and in [8] was inactive. The Potency entry in [4], in assay [6], in assay [7] and in assay [9] was “inactive” each time.
Take `COc1ccc2cc1Oc1cc3c(cc1OC)CC[N+](C)(C)[C@H]3Cc1ccc(cc1)Oc1c(OC)c(OC)cc3c1[C@@H](C2)[N+](C)(C)CC3`: the result in assay [1], in assay [2], in assay [3], in assay [5] and in assay [8] was inactive. Further, the Potency result in [6], in assay [7] and in assay [9] was “inactive” in each case.
On to `COc1ccnc(CS(=O)c2nc3cc(OC(F)F)ccc3[nH]2)c1OC` (stereo not drawn), for which the outcome in [1], in assay [2], in assay [5] and in assay [8] was inactive. For the same molecule, the Potency result in [4], in assay [6] and in assay [7] was “inactive” in each case.
As to `[K+]`, the outcome in assay [1], in [2], in assay [5] and in [8] was inactive. Further, the Potency entry in assay [4], in assay [6], in assay [7] and in assay [9] was “inactive” in each case.
Consider `CC1=CC(=O)[C@H]2C[C@@H]1C2(C)C`, for which the result in assay [1], in assay [2], in [5] and in [8] was inactive. Moreover, the Potency result in assay [4], in assay [6], in assay [7] and in assay [9] was “inactive” in each case.
Take `CC(=O)NC(=O)c1ccccc1O`: the outcome in assay [1], in [2], in [3], in [5] and in assay [8] was inactive. For the same molecule, the Potency entry in [6], in assay [7] and in assay [9] was “inactive” in each case.
On to `CC(C)COC(=O)c1ccc(N)cc1`, for which the result in assay [1], in assay [2], in [3], in assay [5] and in assay [8] was inactive. Moreover, the Potency entry in [6], in [7] and in [9] was “inactive” in each case.
With `Cc1cc(C)c(N=Nc2c(O)c(S(=O)(=O)O)cc3cc(S(=O)(=O)O)ccc23)cc1C`, the viability change, negative = cytotoxic in assay [1] is -3.59% [at 8.39 µM]; in assay [6] it was -2.37% [at 8.39 µM]; in assay [7], -9.99% [at 8.39 µM]. Further, the activity change, negative = inhibition in [2] is -1.05% [at 8.39 µM]; in [4] it was -2.59% [at 8.39 µM]; in assay [9], 9.78% [at 8.39 µM]. Also, the activity change, negative = cytotoxicity in assay [5] was -2.91% [at 8.39 µM]. Besides, the activity change in assay [8] was -1.73% [at 8.39 µM].
